Results published in the supplement of paper PMC6555819.

Tests used:
Test in all cases: PBM binding z-score (relative to random genomic background probes); higher = stronger binding; sequences stand for … in GC…GCGATTGACAGCGTAGAATGAAGG
[1] = tested on: RARb homodimer (NR concentration 270 nM)
Method in brief: (§1)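 Custom Agilent 4×180K protein-binding microarrays carried double-stranded probes. Their 34-nt variable regions held direct-repeat seeds, single-nucleotide variants, half-site ablations and random human genomic background sequences. Arrays were incubated 1 h with ligand-free nuclear receptor dimers in PBS pH 7.4, 2% milk, 0.02% Triton X-100, 1 mM DTT, 0.2 mg/mL BSA and 0.4 mg/ml salmon testes DNA. Antibodies against each partner (one per run) detected binding, and scanned fluorescence was regression-normalized. Binding z-scores use random background probes as reference.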

[2] = tested on: RARg:RXRa (NR concentration 270 nM, RXRa partner concentration 90 nM)
Method in brief: as §1

[3] = tested on: RARg homodimer (NR concentration 270 nM)
Method in brief: as §1

[4] = tested on: RXRa DBDmut IVT, anti-RXR (DBD mutation: RXRa K156A/R161A, NR concentration 90 nM)
Method in brief: as §1

[5] = tested on: RXRa homodimer (NR concentration 180 nM)
Method in brief: as §1

[6] = tested on: THRa:RXRa (NR concentration 90 nM, RXRa partner concentration 90 nM)
Method in brief: as §1

[7] = tested on: THRa homodimer (NR concentration 90 nM)
Method in brief: as §1

[8] = tested on: VDR:RXRa (NR concentration 270 nM, RXRa partner concentration 90 nM)
Method in brief: as §1

[9] = tested on: VDR homodimer (NR concentration 270 nM)
Method in brief: as §1

Sequence | PBM binding z-score [1] | PBM binding z-score [2] | PBM binding z-score [3] | PBM binding z-score [4] | PBM binding z-score [5] | PBM binding z-score [6] | PBM binding z-score [7] | PBM binding z-score [8] | PBM binding z-score [9]
CATCGGAGGACAGAAGGTCAGAGCTGTCCGCTTT | 3.44 | 3.28 | 2.93 | -0.108 | 1.8 | 2.07 | 0.044 | 1.06 | 0.139
TGAATGAGGTTATGAGATCAGGGAACGTTGCAAA | 0.266 | 1.6 | 1.13 | 0.145 | 2.19 | 1.95 | 0.132 | 0.987 | 0.305
CCTATTAGTTGACCATAGGGGCAACCGAAGCTCG | 1.3 | 0.669 | 0.729 | 0.6 | 0.362 | 0.842 | 0.596 | 0.497 | 0.581
CGTCCAACGTCAGAGAGGTCAGTGAATGCCGAGT | 3.88 | 2.75 | 3.06 | 0.53 | 2.32 | 2.39 | 0.645 | 3.23 | 1.67
TCATTTAGGTAAATGCTAGGTGAAAGTCCGATCT | 0.541 | 0.116 | 0.0576 | 1.57 | 0.519 | 1.69 | 0.878 | 0.573 | 0.0956
ATGTCTAGGTAAAGATAGTTCAGTGAATGCAAAT | 0.94 | 0.598 | 0.794 | -0.0644 | 0.151 | 0.506 | -0.0958 | 0.565 | 0.431
CCTGCTAGGTCAAGGTCAGCTAATCTACAGTATG | 5.07 | 5.45 | 7.01 | 2.36 | 4.54 | 3.97 | 2.88 | 3.4 | 1.23
TGAATGAGGTTAAAGATCCGGGAACGTGGCGTCG | 0.578 | 1.5 | 1.05 | 1.22 | 2.61 | 2.12 | 0.411 | 1.03 | 0.437
TCATATCGGTAAAAGGTGAAAGTCGGTGTGGTAA | 2.12 | 1.68 | 0.807 | 1.6 | 2.29 | 1.4 | 0.504 | 1.54 | 0.635
CGAACAAGGGCATGAGTTGATAGCAAATGCCGAT | 0.58 | 1.12 | 1.42 | 1.3 | 0.715 | 0.492 | -0.294 | 0.706 | 1.18
CCAGACAGATGAGAAGGTAACTCAGCCTCGATTA | -0.0918 | 0.0576 | 0.416 | 0.092 | 0.0859 | 0.0683 | 0.259 | 0.0435 | 0.296
TCTTGTAGATCAAGGGTTAAGAAAGCCGAAGCCT | 0.274 | 0.818 | 0.191 | 0.293 | 1.64 | 0.516 | -0.93 | 0.604 | -0.218
ACTAGCAGGCCAAGGGTCAATCAAGATTAGTCCG | 3.46 | 4.36 | 3.8 | 0.567 | 4.62 | 2.76 | -0.086 |  | 0.551
TGTCAAAATTCAAAGGTAACGTAAGTATCCACAC | 0.464 | 0.501 | 0.807 | -0.417 | 0.772 | 1.16 | -0.046 | 0.436 | 0.102
GCTTACGGATCAAAGGTTATAGCATGAATAGAAT | 0.947 | 1.91 | 0.963 | 0.513 | 3.71 | 1.64 | -0.516 |  | -0.0828
TCATATACGTAAATGCTAGGTGAAAGTCCGATCT | 0.562 | 0.251 | 0.209 | 1.77 | 0.598 | 0.97 | 0.696 |  | 0.147
